# High-throughput results as filed in PubChem.
# DT40 TDP1 no CPT: qHTS for Inhibitors of human tyrosyl-DNA phosphodiesterase 1 (TDP1): qHTS in cells in absence of CPT; DT40 Tdp1-/- hTDP1 cells, no CPT, ATP luminescence, 48 h; Potency, µM (series often up to 46.2 µM), usual class: inhibitors; 420,000 tested, 15% active; also: nearly all actives have a fitted effect of over 55% in size
#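 DT40 Tdp1-/-;hTDP1 cells, no CPT (DMSO vehicle only), 400 cells/well; compounds pin-transferred; ≥48 hr, 37 °C; CellTiter-Glo 30 min RT dark, luminescence read.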
# DT40 TDP1 CPT: DT40-hTDP1 cell growth loss with CPT | AID 686979 | Potency, µM (doses to about 46.2 µM), hits mostly inhibitors | 420,000 tested, 12% active | chicken DT40 Tdp1-/-;hTDP1 cells + 20 nM CPT, ATP luminescence, 48 h; also: nearly all actives have a fitted effect of over 55% in size
#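 Cell growth measured by CellTiter-Glo luminescence after a minimum 48 h, 37 C compound exposure with 20 nM CPT in Tdp1-knockout DT40 cells stably expressing hTDP1, seeded 400/well; qHTS titration format.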
# uPA surface inh: blocks generation of uPA at the cell surface; cell surface uPA generation assay, qHTS; 330,000 tested, 0.31% active; Potency, µM (series often up to 38.3 µM), most hits filed as inhibitors; active = well fitted inhibition curve with a large enough effect; inconclusive = small, poorly fitted or top-dose-only effect; inactive = no such curve, though single readings can be large or run the other way; tested in mouse RAW 264.7 cells; also: nearly all actives have a fitted effect of over 55% in size
# HT1080 IDH1KD tx: kills HT-1080 cells with IDH1 knockdown; HT-1080 IDH1 knockdown viability, ATP luminescence, 48 h; AID 686971; Potency, µM (series often up to 46.1 µM), usual class: cytotoxic; 360,000 tested, 2% active
#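 After a 2 h attachment period, IDH1KD HT-1080 cells took pin-transferred compound for 48 h at 37 °C; ATP-based luminescence after 10 min room-temperature reagent incubation reported viability.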
# IL1B secr inh: inhibitors of inflammasome signaling (IL-1 beta secretion) | AID 743279 | activity change, % at 57.5 µM | THP-1 LPS/ATP IL-1B secretion, AlphaLISA, 16 h; hits give low values | 360,000 tested, 4.7% active; in the data active = activity change below about -50%; inconclusive = mostly about -30% to -49%
#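 THP-1 cells pretreated 1 hr with compounds (up to 57.5 uM final), then stimulated with LPS (250 ng/mL final) plus ATP (1.25 mM final); secreted IL-1B measured by AlphaLISA after 16 hr, decreased signal indicating inhibition.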
# HT1080NT lethal: kills 2HG-producing HT-1080-NT fibrosarcoma cells; HT-1080-NT fibrosarcoma viability, CellTiter-Glo ATP luminescence, 48 h; Potency, µM (top dose mostly 46.1 µM), actives largely listed as cytotoxic; 360,000 tested, 1.6% active;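 also: NT is the 2HG producing partner of a matched IDH1 knockdown line; nearly all actives have a fitted effect of over 55% in size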
#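 Luminescent CellTiter-Glo readout after 48 hours of compound exposure at 37 degrees C defined viability of HT-1080-NT cells. Activity was normalized to DMSO wells and cell-free media wells; concentration-response curves were fitted and assigned curve classes.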
# Hits are given with their value; – = inactive; ? = inconclusive; · = no result given; [ ] = dose if it differs, or a comment. Sampled rows, rich in hits. Any-hit rate of the full collection: about 19%. Unless noted, calls follow the shape of the dose curve; as a rule, active = well fitted curve in the direction sought with a large enough effect; inconclusive = small, poorly fitted or top-dose-only effect, or another doubt; inactive = no such curve, though single readings can be large; an effect the other way counts as inactive or inconclusive.
SMILES,DT40 TDP1 no CPT,DT40 TDP1 CPT,uPA surface inh,HT1080 IDH1KD tx,IL1B secr inh,HT1080NT lethal
CCc1nc2ccc(C(=O)NC(C)(C)C)cn2c1N(CC)Cc1cccc(Br)c1,16µM,18µM,·,?,-58,?
COc1ccc(CCNC(=O)COC(=O)Cc2c[nH]c3ccccc23)cc1OC,–,?,–,–,–,–
COc1ccc(C)cc1NC(=O)N1CCCc2ccccc21,23.1µM,?,–,–,–,–
O=C(c1cccs1)N1CCC(c2nc(-c3ccc(S(=O)(=O)N4CCOCC4)cc3)no2)CC1,18µM,?,·,–,–,–
O=C(CN1CCOCC1)NNc1c2ccccc2nc2ccccc12,–,–,–,–,–,–
COCCn1c(=O)c(-c2ccccc2)nc2cnc(Oc3ccccc3)nc21,–,–,·,·,·,·
O=C(/C=C/c1ccco1)NC(=S)Nc1cccc(-c2nc3ccccc3s2)c1,5.8µM,4.6µM,–,21µM,–,23µM
COCCNc1cc(N2CCN(C3CCCCC3)CC2)c2noc3c2c1C(=O)c1ccccc1-3,16µM,18µM,·,·,·,·
CC(=O)Oc1ccc2c(c1)CCC1C2CC[C@]2(C)C(OC(C)=O)CCC12 (stereo partly drawn),–,–,·,·,·,·
CCOC(=O)c1ccc(NC(=O)CN2C(=O)CSC(C)C2=O)cc1 (stereo not drawn),–,–,–,–,–,–
COc1ccc2c(c1)cc1c(=O)n(CC(=O)NC3CC3)nc(C)n12,–,–,·,·,·,·
Cc1ccc(Cn2c(=O)n(CCc3ccccc3)c(=O)c3sc4ccccc4c32)cc1,–,–,·,·,·,·
COc1ccc(COCC(O)CN2CCC(CN3C(=O)c4cccc5cccc(c45)C3=O)CC2)cc1OC (stereo not drawn),20.6µM,?,–,?,-88.2,?
O=C(Nc1ccccc1)Nc1nnc(CSCc2ccccc2Cl)s1,?,21µM,–,?,–,?
Cc1cc(NC(=O)C(C)SCC(=O)N(C)Cc2ccccc2F)no1 (stereo not drawn),–,–,–,–,–,–
CC1=C(O)C(=O)C(C2=C(O)C(=O)C(C)=C(O)C2=O)=C(O)C1=O,–,–,–,–,–,–
CCN1CCN(C(=O)C(C)Sc2nc3nc(C)cc(C)n3n2)CC1 (stereo not drawn),–,–,–,–,-51.4,–
CCOc1ccccc1N1CCN(CC(O)COC2CCCc3ccccc32)CC1 (stereo not drawn),?,?,–,–,–,–
CC(=O)c1ccc(OCc2cc(C(=O)NCCc3ccc(Cl)cc3)no2)cc1,–,–,–,–,–,–
CN1C(C(=O)Nc2ccc(F)cc2F)=CC(c2cccs2)=NS1(=O)=O,?,–,–,–,–,–
COc1ccc(C(=O)O)cc1S(=O)(=O)NC(C)C,–,–,–,–,–,–
Cc1cc(C)nc(Nc2ccc(N3CCOCC3)cc2)n1,–,–,–,–,–,–
CCOC(=O)C1NN=C(C(=O)c2ccc(C)cc2)C1c1ccc(C)cc1 (stereo not drawn),20.6µM,18.4µM,–,–,?,–
C=CCn1c(O)c(C2=c3ccccc3=NC2=O)sc1=Nc1ccc(O)cc1,?,23µM,–,?,-50,–
CCOC(=O)N1CCN(C(=O)CSc2cc(C)nc3c(-c4ccccc4OC)c(C)nn23)CC1,16µM,23µM,–,11µM,–,10µM
SMILES,DT40 TDP1 no CPT,DT40 TDP1 CPT,uPA surface inh,HT1080 IDH1KD tx,IL1B secr inh,HT1080NT lethal
Cc1nccn1CCC(=O)NC1CC(C)(C)Cc2c1cnn2-c1ccccc1 (stereo not drawn),–,–,·,–,–,–
CCOCCCn1c(SCC(=O)Nc2ccccc2CC)nc2ccccc2c1=O,16µM,16µM,·,·,·,·
Cc1cccc2sc(N(CCCN(C)C)C(=O)CCc3ccccc3)nc12,?,26µM,–,–,–,–
Cc1ccccc1OC1(C)CCN(Cc2ccc3ccccc3c2)C1 (stereo not drawn),16µM,?,·,–,–,–
N#Cc1nc(-c2ccc(COc3ccccc3)o2)oc1N1CCN(c2ccccc2)CC1,–,–,·,·,·,·
Cc1cccc(NC(=O)CSc2ccc(-c3ccccn3)nn2)c1C,?,–,–,–,–,–
Cc1cc(C)cc(-n2ncc3c2CCCC3NC(=O)C2(C(N)=O)CC2)c1 (stereo not drawn),?,?,–,?,–,?
C/C(=N\NC(=O)C1COc2ccccc2O1)c1ccccn1 (stereo not drawn),2.9µM,5.8µM,–,?,–,?
CCC1CN(C(=O)Nc2cc(Cl)c(OC)cc2OC)c2ccccc2O1 (stereo not drawn),–,–,·,·,·,·
COC(=O)c1cc(NC(=O)CC(=O)c2cccc(N)c2)cc(C(=O)OC)c1,–,–,·,21µM,–,?
Cc1ccc(NC(=O)Cc2ccc3c(c2)OCCO3)cc1S(=O)(=O)N1CCCCC1,?,–,–,–,–,–
O=C(NCc1ccccc1Cl)c1cnc2sc(N3CCCCC3)nn2c1=O,9.2µM,13µM,·,·,·,·
Cc1cnc(NC(=O)c2cc3c(C)nn(-c4ccccc4)c3s2)s1,?,?,·,?,–,11µM
CCN(CC(=O)Nc1ccc(S(=O)(=O)N2CCCCC2)cc1)Cc1ccccc1,?,12µM,–,–,–,–
O=C(N/N=C/c1ccc2c(c1)OCO2)C1COc2ccccc2O1 (stereo not drawn),23µM,?,–,?,–,?
CCOC(=O)c1ccc(S(=O)(=O)NC2CCC(C)CC2)cc1 (stereo not drawn),21µM,16µM,?,–,–,–
COc1cc(C2=NOC(C(=O)NCc3cccs3)C2)cc(OC)c1OC (stereo not drawn),1.6µM,2.3µM,–,7.3µM,–,5.8µM
c1ccc(CC[n+]2ccncc2)cc1,–,–,·,·,·,·
O=C(NC1CCSc2ccccc21)c1ccc(F)c(S(=O)(=O)N2CCOCC2)c1 (stereo not drawn),–,–,–,–,–,–
CS(=O)(=O)N1CCCCC1c1cc(C(=O)Nc2ccccc2Cl)no1 (stereo not drawn),–,–,·,–,?,–
Cc1cccc(OCCc2c(C)[nH]c(=S)[nH]c2=O)c1,16.4µM,?,–,?,–,?
C=CCn1c(O)c(N=O)c2ccccc21,–,–,–,–,?,–
CCCNC(=O)c1cn(CC)c2cc(N3CCN(C(=O)c4ccco4)CC3)c(F)cc2c1=O,21µM,?,–,–,–,–
